Experimental data from the supplement of paper PMC13380429.

System: Vero E6 infected with SARS-CoV-2
Experiment: inhibition of SARS-CoV-2 cytopathic effect; higher = more antiviral protection, active = above 15
Conditions: 48 h

Measured: inhibition of SARS-CoV-2 cytopathic effect

CN(Cc1ccccc1)C(=O)[C@H](Cc1ccc2ccccc2c1)NC(=O)[C@@H]1C[C@@H](O)CN1C(=O)c1cn(C)c2ccccc12
inactive: 1 nM 1.18% | 8.33 nM 4.31% | 100 nM 3.48% | 833.33 nM 1.69% | 10000 nM 1.87%

O=C(NC1CCNCC1)c1n[nH]cc1NC(=O)c1c(Cl)cccc1Cl
inactive: 1 nM -0.55% | 8.33 nM -2.6% | 100 nM -1.5% | 833.33 nM -1.53% | 10000 nM 2.5%

CCC1NC(=O)c2cc(S(N)(=O)=O)c(Cl)cc2N1 (stereo not given) [quinethazone]
inactive: 1 nM -8.29% | 8.33 nM -6.61% | 100 nM -4.32% | 833.33 nM -5.24% | 10000 nM -5.16%

CCOc1ccn(-c2ccc(F)cc2)c(=O)c1C(=O)Nc1ccc(Oc2ccnc(N)c2Cl)c(F)c1
inactive: 1 nM 2.67% | 8.33 nM 1.32% | 100 nM -5.33% | 833.33 nM 2.11% | 10000 nM -3.09%

CN(C)C(=N)NC(=N)N [metformin]
inactive: 1 nM 0.25% | 8.33 nM 1.14% | 100 nM 2.76% | 833.33 nM 1.97% | 10000 nM 5.07%

N[C@H]1CC[C@H](N[C@@H]2C[C@H]2c2ccccc2)CC1
inactive: 1 nM -0.96% | 8.33 nM 2.24% | 100 nM 1.16% | 833.33 nM 1.11% | 10000 nM 1.79%

O=C(O)COc1ccc(OCCNC[C@H](O)COc2ccccc2)cc1
inactive: 1 nM -0.61% | 8.33 nM -0.47% | 100 nM -1.08% | 833.33 nM 0.26% | 10000 nM 1.07%
